Assay results from ChEMBL document CHEMBL4513216, “Probing the Open Global Health Chemical Diversity Library for Multistage-Active Starting Points for Next-Generation Antimalarials” (ACS Infect Dis, 2020).
Among all 69,000 compounds or so, about 8,600 (12%) showed an effect of 50% or more. What follows is part of a selection rich in strong results, with near analogues and random picks from the rest.

Each compound was assayed on Plasmodium berghei (assay: Screen against P. berghei liver stage (PbLuc), transformed with Luciferase, at 10uM). Conditions: tested at 10 uM.
Format: functional, HepG2

Structure (SMILES) | INHIBITION [%]
Cc1cc(NCC2CCCO2)cc(=O)n1C (stereo not drawn) | 29.3
O=C(c1ccccn1)N1CCC2(CC1)CN(c1cncnc1)C(=O)CO2 | 40.4
CC(=O)N1CCC2(CCN(CC3CCOC3)C2)CC1 (stereo not drawn) | 42.1
CCOC(=O)NCCC(=O)NC(C)(C)c1ccc2c(c1)OCCO2 | -15.7
COc1ccc(-c2c[nH]c(C3CC(=O)N(CC(C)C)C3)n2)cc1 (stereo not drawn) | -15
Cn1cnnc1SC1CCc2ccccc2NC1=O (stereo not drawn) | 34.3
COC(=O)N1CCC(Oc2ccc(C(=O)NCCN(C)C)cc2Cl)CC1 | -56.4
CCc1nc2n(n1)CC(NCc1nc3ccccc3nc1C)CC2 (stereo not drawn) | 53.3
Cn1cc(CN2C[C@@H]3COC[C@@H](C(=O)N4CCCCO4)[C@@H]3C2)cn1 | 39.8
Cc1cc(C)n(CC2CCCN2CC(=O)N(C)CCC#N)n1 (stereo not drawn) | 36.1
COc1ccccc1C(C)CNC(=O)c1c(C)nn(C)c1OC (stereo not drawn) | 0.705
Cn1cc(CN2CCCC23CCN(C(=O)c2cccn2C)CC3)cn1 | 66
CC(C)C1=NOC2(CCN(S(C)(=O)=O)CC2)C1 | -35.4
CNC(=O)Cc1csc(NC(=O)C2CSCCC(=O)N2)n1 (stereo not drawn) | 50.2
Cn1nccc1CNS(=O)(=O)c1cc(F)ccc1Br | 6.02
c1ccc2oc(N3CCCC3Cn3cncn3)nc2c1 (stereo not drawn) | -41.1
Cc1noc(C(C)C)c1C(=O)NCCN1CCCCCC1=O | 11.6
CN1CCC/C1=N\S(=O)(=O)c1ccc(NC(=O)c2cccs2)cc1 | 23.4
CC(=O)N1N=C(COc2ccc3c(c2)OCO3)OC1c1cccc(Cl)c1 (stereo not drawn) | 61.5
CC(=O)NC[C@H]1COCc2nc3c(C)cccc3n21 | 46.4
CN(C)C(=O)N1CCC(C(=O)N2CCOC(CC3CCCCC3)C2)CC1 (stereo not drawn) | 22.2
O=C1CO[C@H]2CN(C3CCOCC3)C[C@H]2N1Cc1ccncc1 | 22.2

Structure (SMILES) | INHIBITION [%]
COc1cccc(N2CCN(CC(O)c3ccc(C)cc3)CC2)c1 (stereo not drawn) | 17.4
CC(=O)N1CCCN(Cc2ccon2)c2ccccc21 | 32.3
O=C(c1ccncc1)N1CCN2C[C@H](Oc3cncnc3)C[C@H]2C1 | 23.3
COc1cc(NC(=O)NCC2CCCO2)cc(OC)c1OC (stereo not drawn) | 29.8
Cc1cc(C)nc(C2CCN(C(=O)c3c(C)noc3C)C2)n1 (stereo not drawn) | -8.12
CCN(CC(=O)NC(C)C)C(=O)c1ccc(-c2ccsc2)nc1C | 47
CCN(CC)S(=O)(=O)NCC1COc2ccccc2O1 (stereo not drawn) | 36.9
Cc1c(C(=O)N2C[C@@H](CN(C)CCO)[C@@H](CO)C2)sc2ccccc12 | 32.1
CC[C@H]1N(CC2CCC2)CCC[C@]12CCC(=O)N2Cc1ccncc1 | 19.8
CN1C(=O)CC(c2cnn(C)c2)C12CCN(C(=O)c1ccncc1)CC2 (stereo not drawn) | 42.7
Cn1cc(Br)c(=O)c(NS(=O)(=O)c2ccc3c(c2)CCC3)c1 | 28.3
O=C1CCC2(CCCN(CCc3ccccc3)C2)N1Cc1cccnc1 (stereo not drawn) | 23.2
CC(O)CN1CCN(C(=O)c2cccn2Cc2ccccc2)CC1 (stereo not drawn) | -0.113
c1cc(CNCC2OCCc3cn(CC4CC4)nc32)cs1 (stereo not drawn) | 20.9
CCn1cc(C(=O)Nc2ccccc2C(=O)OC)cn1 | 21.5
Cc1ccc(CN(C)C(=O)CN2CC(n3cccn3)C2)o1 | 28.4
CC(=O)c1ccc(C(=O)N2CCC(c3cc(O)nc(C)n3)CC2)s1 | 8.24
O=C(c1cccc(F)c1)N1CCCN(Cc2cscn2)CC1 | -75.2
O=C(c1c[nH]nn1)N1CCCC1C1CCCCC1 (stereo not drawn) | 53.8
Cc1nnc([C@@]23CCO[C@@H]2CCN(Cc2nccs2)C3)o1 | 37.6
COc1cc(N2CCC3(CCCN(C(=O)c4cnccn4)C3)C2)ncn1 (stereo not drawn) | 10.6
C[C@@H]1CN(C(=O)c2ccc[nH]2)C[C@]12CCN(CCN1CCCC1)C2=O | 48.4

Structure (SMILES) | INHIBITION [%]
O=C1NCCN2CCN(Cc3ccc(Cl)c(Cl)c3)CC12 (stereo not drawn) | 52.2
N#Cc1ccc(S(=O)(=O)Nc2cnn(C3CCOCC3)c2)cc1 | 5.51
O=C(NCCC1CN(Cc2c[nH]cn2)CCO1)Nc1ccccc1 (stereo not drawn) | 1.79
Cc1ccc(S(C)(=O)=O)cc1C(=O)N1CCCC(n2cncn2)C1 (stereo not drawn) | -12.1
CCS(=O)(=O)N1CCC2(CC1)CC(COC)N(c1ncccn1)C2 (stereo not drawn) | 65.6
O=C(NCCNc1cnccn1)N1CCCC(N2CCCC2)C1 (stereo not drawn) | 37.4
CC(=O)NCc1cccc(-n2ccnc2-c2cccc(C(=O)O)c2)c1 | 62.1
NC(=O)[C@@H]1Cc2ccccc2CN1S(=O)(=O)N1CCCCC1 | 51
O=C(CCCn1nnc(-c2ccc(F)cc2)n1)N1CCOCC(CO)C1 (stereo not drawn) | 52
Cc1cc(C)n(CC2CN(Cc3cc(C)on3)CCO2)n1 (stereo not drawn) | 16
CCN1CCN(C2CCN(C(C(N)=O)c3ccc(F)cc3)CC2)C1=O (stereo not drawn) | 16.6
CC(C)n1cnc2c1C(C(=O)NCCO)N(Cc1ccccc1)CC2 (stereo not drawn) | -18.4
Fc1cnc(N2C[C@H]3CCC[C@@]3(COc3ccccn3)C2)nc1 | 76.6
CCN(CC1CCOC1)C(=O)Nc1ccc(N2CCOCC2)nc1 (stereo not drawn) | 36.05
CCNc1cc2c(nn1)CCN(C(=O)c1cc(C)n(C3CC3)c1C)C2 | 35.9
O=C(c1cnccn1)N1CCC2(CCN(Cc3ccsc3)C2)CC1 | 23.3
Cc1ccc(N2CCc3ncnc(N(C)C)c3CC2)nn1 | 8.6
CC(C)n1nc(CN2CCCC2)c2c1CN(CC1CC1)CC2 | 58.3
CCN(Cc1ccncc1)CC1(O)CCN(C(=O)c2ccccc2C)C1 (stereo not drawn) | 23.2
CN1CCN(C(=O)c2cccn2C)Cc2cccnc21 | 16.4
CC(C)c1ccc(-n2ncc(C(=O)N(C)C3CCN(C)CC3)c2N)cc1 | -29
CCc1cc(CN(C)Cc2nc(-c3sccc3C)oc2C)on1 | 1.37

Structure (SMILES) | INHIBITION [%]
CNc1cc2c(nn1)CCN(C(=O)c1cc(C)n(C3CC3)c1C)C2 | 79.1
O=C(c1cn(-c2ccccc2)nn1)N1CCCC(n2cccn2)C1 (stereo not drawn) | -67.3
CCOC1(C)C(=O)c2ccccc2N1Nc1ccccc1C(=O)CC (stereo not drawn) | 67.3
O=C(c1cccs1)N1CCOCC2(C1)CN(c1ccccc1)C(=O)CO2 (stereo not drawn) | -8.28
COCCOCC1(CNCc2ccc(OC)cc2)C[C@@H](O)[C@@H](O)C1 (stereo partly drawn) | -1.12
Cc1nn(C)c(Oc2cccc(F)c2)c1NC(=O)C1CCOCC1 | 62.9
CC(C(=O)Nc1ccnn1C(C)C)N1CCc2nn(C)c(=O)cc2C1 (stereo not drawn) | 1.98
Cc1nn(C)c2ncc(CN3CCN(Cc4ccco4)CC3)cc12 | 21.2
O=C(NC1CCCN(CCc2ccccc2)C1)c1cnccn1 (stereo not drawn) | -0.29
CC/C=C(\C)CN1CCC(CNC(=O)c2ccc(=O)[nH]c2)CC1 | -24.7
Cc1cc(N(C)C)nc(N(C)Cc2csc(C)n2)n1 | -3.35
Cc1ccc(S(=O)(=O)Nc2ccc(-n3cccc3C(=O)O)c(C)c2)s1 | -3.16
COc1ccc(Cc2nc3c([nH]2)CC(C)(C)CNC3=O)c(OC)c1 | 16.8
CCc1cc(O)nc(C2CCCN2C(=O)c2cc(CC)on2)n1 (stereo not drawn) | 51.5
N#Cc1cccc(CN2CCC3(CC2)CC(c2ccncc2)C(=O)N3)c1 (stereo not drawn) | -1.26
O=C(NC[C@H]1OC[C@@H](NC2CCOCC2)[C@@H]1O)Nc1ccccc1 | 51
Cc1nccn1-c1cccc(N2CCC(OCC3CCCCO3)CC2)n1 (stereo not drawn) | 95.9
Cc1cccc(CN2CCCn3c(nnc3Cn3cccn3)C2)n1 | -23
CCNC(=O)[C@@H]1C[C@H](NC(=O)c2cc(CC)n[nH]2)CN1Cc1ccsc1 | -20.5
Cc1cc2ccncc2n1CC1(O)CCN(C(=O)c2cccnc2)CC1 | 9.98
COc1ccc(Cl)cc1-n1cnc(CCNC(C)=O)c1 | 71.5
Cc1c(C2N3CC4(C(C)C)CN2CC(C(C)C)(C3)C4=O)[nH]c(=O)[nH]c1=O (stereo not drawn) | 54.3

Structure (SMILES) | INHIBITION [%]
Cc1cc(CN2CCCC2c2noc(C(C)C)n2)on1 (stereo not drawn) | 47
CN(C)S(=O)(=O)NCC1(c2ccccc2Br)CC1 | 46.6
CC(C)(N)c1nc(C(F)F)cc(=O)[nH]1 | -4.35
Cc1cc(N(C)C)nc(N2CCn3c(nnc3C(C)C)C2)n1 | 52.2
Cc1nc2c(c(N3CCCOCC3)n1)CCN(c1nccs1)CC2 | 41.1
CSCc1nc(CCNC(=O)C2CCCN(C(C)=O)C2)cs1 (stereo not drawn) | -90.8
CN1C[C@@H]2CC[C@H]1CN(C(=O)COCc1nc3ccc(F)cc3[nH]1)C2 | 35.1
CN1CC2(CCN(C(=O)c3cccc(-n4cccn4)c3)CC2)OC1=O | 12
COC(=O)c1ccn(CC(=O)Nc2nn(CC3CC3)c3ccccc23)n1 | 32.3
Cc1ncc(CC(=O)N2CCCCC2CCN2CCCC2)c(=O)[nH]1 (stereo not drawn) | 61.8
COCc1n[nH]/c(=N\C(=O)c2c3c(nc4onc(C)c24)CCC3)s1 | 10.7
O=C(NC1CC1)[C@@H]1CCO[C@@H]2CCN(CCc3ccccc3)C[C@@H]21 | 27.3
O=c1cc(CNCc2ccc3c(c2)OCO3)nc2ccccn12 | 14.3
O=C(CCNC(=O)N1CCC(c2ccccc2)C1)N1CCCCC1 (stereo not drawn) | -24.5
COCCN1CCN(CC(O)c2cc(OC)ccc2OC)CC1 (stereo not drawn) | -94.3
Cc1n[nH]c(C)c1C1CCCN1C(=O)NCC(=O)Nc1ccccc1 (stereo not drawn) | 22
COc1ccc(C(=O)C2CCCN(Cc3ccncc3)C2)c(OC)c1 (stereo not drawn) | -3.1
CCCOC(=O)N1CCn2nc(-c3nc4ccccc4n3C)cc2C1 | 61.1
O=C(O)c1cc(Br)cnc1OCC1CC1 | 14.4
c1csc(CN2CCCn3cnc(CN4CCCC4)c3C2)c1 | 41.6
